# Hit rate of the full screen: of about 69,000 compounds, about 8,600 (12%) showed an effect of 50% or more. Only a selection was taken, and strong results are over-represented in it overall.
# Test system: Plasmodium berghei
# Test: Screen against P. berghei liver stage (PbLuc), transformed with Luciferase, at 10uM
# Type: functional, HepG2
# Conditions: tested at 10 uM
row,Structure (SMILES),INHIBITION [%]
1,Cn1ncc2ccc(C3CCCN(Cc4ccsc4)C3)nc21 (centres undefined),33.45
2,O=C(COC1CCCC1)NCCCn1nc2ccccn2c1=O,-24.6
3,C/C(Cl)=C/CNC(=O)C1CCC2(CC1)CN(C)C(=O)c1ccccc1O2 (centres undefined),7.96
4,CNC(=O)[C@H]1C[C@@H]2CN(C(=O)c3ccoc3)C[C@@H]2N1S(C)(=O)=O,-15.2
5,COc1ccc(C(=O)N2CCC(Nc3cccnn3)CC2)c(F)c1,-32
6,COC(=O)CN(C(=O)c1cc(C)c(F)cc1F)c1cccc(C)n1,61.7
7,FC(F)(F)C1CN(Cc2cccc(-c3ccccn3)c2)CCO1 (centres undefined),4.93
8,Cc1noc(C)c1CNC(=O)Nc1ccc(N2CCOC2=O)cc1,13.9
9,c1cnc(N2CCCC3(CCN(CC4CCC4)C3)C2)nc1 (centres undefined),55.5
10,O=C(c1cnccn1)N1CCc2onc(Cn3cccn3)c2C1,9.63
11,CCc1noc(C(C)N2CCN(CCOCC(F)(F)F)CC2)n1 (centres undefined),-5.545
12,CNC(=O)Cc1coc(-c2ccc(F)cc2)n1,48.1
13,Cc1c(C(=O)N2CCN(C)CC2)n(C)c2ccc(Cl)cc12,20.9
14,Cc1cc(N2CCCN(C(=O)CSCC3CC3)CC2)ccn1,37.6
15,Cc1cnn(CC2CCCN2C(=O)CCc2c(C)nc(C)[nH]c2=O)c1 (centres undefined),-37.7
16,Cc1nn(C)c(N(C)C)c1CNCc1ccc2c(c1)OCO2,11.4
17,CC(C)CC(=O)N1CC(=O)N(CCc2ccccc2)CC(O)C1 (centres undefined),0.284
18,Cc1ccsc1CN(Cc1nc2c(cnn2C)c(=O)[nH]1)C(C)C,31.533
19,CC(Cn1cccn1)NC(=O)NCc1ccc(C(N)=O)cc1 (centres undefined),-98.8
20,CS(=O)(=O)c1snnc1C1CCN(Cc2ccncc2)CC1,67.7
21,CC1(C)CC1(C(=O)N1CC(c2cccnc2)C1)c1ccccc1F (centres undefined),28.7
22,Cn1cccc1C(=O)N1CCC(c2nnc(Cn3ccnc3)n2C)CC1,-10.3
23,CCCN1CCC(NC(=O)c2csc(C)c2C)CC1,64.4
24,NC(=O)C(NC(=O)c1cc(Br)c[nH]1)c1ccccc1 (centres undefined),34.4
25,O=C(c1ccco1)N1CCO[C@@H]2CNC[C@@H]21,22.2
26,Cc1ccc(OCCCSC2=NCCN2)cc1,39.1
27,CCCc1nnc(N2CCC(N3CCCC3)CC2)o1,79.8
28,O=C(NCC1CC1)[C@H]1C[C@H]2OCC[C@H]2N(Cc2ccoc2)C1,35.3
29,Cc1ccc(CN2C[C@@H]3[C@@H](C(=O)N4CCCC4)CCS(=O)(=O)[C@@H]3C2)cc1,-10.9

# Reference: ChEMBL document CHEMBL4513216, “Probing the Open Global Health Chemical Diversity Library for Multistage-Active Starting Points for Next-Generation Antimalarials” (ACS Infect Dis, 2020)
